Laboratory results: the supplement of paper PMC11732987, “Enantioselective OTUD7B fragment discovery through chemoproteomics screening and high-throughput optimisation” (Communications Chemistry, 2025)

Columns and labels:
Experiment in all cases: log2 ratio of Biotin-Ahx-Ub-VS probe labelling (compound/DMSO); higher = less target engagement, active = hit call of the paper (q ≤ 0.05, log2 ratio ≤ -1)
Conditions in all cases: treatment time: 3 h
[1] = compound: CCC1N(CCc2sccc12)C(=O)CCl
Outline: (§1)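 For activity-based profiling, 495 µg portions of HEK293T lysate in Tris/CHAPS/IGEPAL buffer with protease inhibitors were treated in triplicate with compound at 50 or 200 µM or with DMSO for 3 h. A 1 h incubation with Biotin-Ahx-Ub-VS (0.5 µM final) followed, then NeutrAvidin enrichment, LysC and trypsin digestion and diaPASEF LC-MS/MS. The compound/DMSO base-two log ratios were averaged from median-normalised label-free quantities using an unpaired t-test. Proteins needed at least 2 unique peptides to be included.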

[2] = compound: CN1c2ccccc2C(CS1(=O)=O)NC(=O)CCl
Outline: as §1

[3] = compound: Cl.ClCC(=O)N1CCc2ncncc2C1
Outline: as §1

[4] = compound: Cl.Cn1ncc2C(CCCc12)NC(=O)CCl
Outline: as §1

[5] = compound: ClCC(=O)NC1CCOc2ccccc12
Outline: as §1

[6] = compound: ClCC(=O)NC1CCCc2ccccc12
Outline: (§2)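 HEK293T lysate (495 µg per sample, in Tris/CHAPS/IGEPAL buffer with protease inhibitors) was treated in triplicate with compound over a concentration series or DMSO for 3 h, then with Biotin-Ahx-Ub-VS (0.5 µM final) for 1 h. Labelled DUBs were NeutrAvidin-enriched, digested with LysC and trypsin, and run by diaPASEF LC-MS/MS. Spectronaut label-free protein quantities were global-median-normalised. Values are average log2 ratios compound/DMSO from an unpaired t-test, using proteins with ≥2 unique peptides.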

[7] = compound: ClCC(=O)N[C@@H]1CCCc2ccccc12
Outline: as §2

[8] = compound: ClCC(=O)N[C@H]1CCCc2ccccc12
Outline: as §2

[9] = compound: CCC1N(CCc2cc(OC)c(Cl)cc12)C(=O)CCl
Outline: as §1

[10] = compound: CCCC1N(CCc2cc(OC)c(OC)cc12)C(=O)CCl
Outline: as §1

[11] = compound: CN(Cc1cccc(Br)c1)C(=O)CCl
Outline: as §1

[12] = compound: CN(Cc1cccc(OCc2ccccc2C)c1)C(=O)CCl
Outline: as §1

[13] = compound: CN(Cc1ccccc1)C(=O)CCl
Outline: as §1

[14] = compound: COc1ccc(CN(C)C(=O)CCl)cc1
Outline: as §1

[15] = compound: COc1cccc(CN(CCCc2ccccc2)C(=O)CCl)c1
Outline: as §1

[16] = compound: ClCC(=O)N1CCc2cc(Cl)c(Cl)cc2C1
Outline: as §1

[17] = compound: ClCC(=O)N1CCc2nc(ncc2C1)-c1ccccc1
Outline: as §1

[18] = compound: ClCC(=O)N1CCc2nocc2C1
Outline: as §1

[19] = compound: ClCC(=O)N1CCc2scc(Br)c2C1
Outline: as §1

[20] = compound: ClCC(=O)NC(C1CCCC1)c1cccs1
Outline: as §1

Measured: log2 ratio of Biotin-Ahx-Ub-VS probe labelling

USP19 (UniProt O94966)
UniProt O94966, sequence (O94966 whole entry): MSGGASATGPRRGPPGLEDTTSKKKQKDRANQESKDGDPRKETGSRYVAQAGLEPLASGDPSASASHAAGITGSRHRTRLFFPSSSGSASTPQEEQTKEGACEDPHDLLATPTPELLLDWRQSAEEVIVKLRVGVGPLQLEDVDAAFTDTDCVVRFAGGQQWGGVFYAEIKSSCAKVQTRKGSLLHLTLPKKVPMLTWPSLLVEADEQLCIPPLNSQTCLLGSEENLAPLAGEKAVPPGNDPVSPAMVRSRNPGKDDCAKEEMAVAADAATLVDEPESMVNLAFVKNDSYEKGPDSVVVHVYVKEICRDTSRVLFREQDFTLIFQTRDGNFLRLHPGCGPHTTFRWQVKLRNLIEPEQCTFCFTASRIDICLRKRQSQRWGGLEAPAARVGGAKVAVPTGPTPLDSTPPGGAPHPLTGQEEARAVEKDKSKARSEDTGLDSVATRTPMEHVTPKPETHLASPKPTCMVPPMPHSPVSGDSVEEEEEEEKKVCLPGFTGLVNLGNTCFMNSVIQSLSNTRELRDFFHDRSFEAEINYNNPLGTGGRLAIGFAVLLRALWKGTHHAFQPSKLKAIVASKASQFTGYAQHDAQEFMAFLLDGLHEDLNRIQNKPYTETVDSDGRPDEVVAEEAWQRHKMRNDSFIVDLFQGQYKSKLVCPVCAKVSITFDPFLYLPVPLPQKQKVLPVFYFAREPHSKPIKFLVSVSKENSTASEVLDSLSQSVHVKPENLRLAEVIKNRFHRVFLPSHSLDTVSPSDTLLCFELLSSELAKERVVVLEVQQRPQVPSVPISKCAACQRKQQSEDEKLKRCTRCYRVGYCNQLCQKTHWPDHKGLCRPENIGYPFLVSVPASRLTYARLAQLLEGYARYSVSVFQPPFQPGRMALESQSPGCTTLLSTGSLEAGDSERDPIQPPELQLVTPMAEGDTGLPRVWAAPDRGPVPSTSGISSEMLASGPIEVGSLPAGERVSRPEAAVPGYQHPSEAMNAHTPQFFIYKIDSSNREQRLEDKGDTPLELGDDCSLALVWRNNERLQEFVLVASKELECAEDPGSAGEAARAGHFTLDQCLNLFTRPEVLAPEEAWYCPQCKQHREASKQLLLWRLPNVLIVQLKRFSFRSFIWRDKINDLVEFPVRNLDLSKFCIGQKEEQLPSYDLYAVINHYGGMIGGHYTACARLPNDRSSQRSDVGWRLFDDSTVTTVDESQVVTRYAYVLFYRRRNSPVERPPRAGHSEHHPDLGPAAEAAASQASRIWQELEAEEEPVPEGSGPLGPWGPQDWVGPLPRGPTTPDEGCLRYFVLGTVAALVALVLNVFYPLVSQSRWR
active: [3]; compound concentration: 200uM -1.13 | [9]; compound concentration: 200uM -2.38 | [10]; compound concentration: 50uM -1.67 | [10]; compound concentration: 200uM -3.32 | [11]; compound concentration: 200uM -1.2 | [12]; compound concentration: 50uM -1 | [12]; compound concentration: 200uM -1.76 | [15]; compound concentration: 200uM -1.37 | [16]; compound concentration: 200uM -3.11 | [17]; compound concentration: 200uM -2.01 | [18]; compound concentration: 200uM -1.17 | [19]; compound concentration: 200uM -2.35
inactive: [1]; compound concentration: 50uM -0.285 | [1]; compound concentration: 200uM -0.845 | [2]; compound concentration: 50uM -0.191 | [2]; compound concentration: 200uM -0.286 | [3]; compound concentration: 50uM -0.264 | [4]; compound concentration: 50uM 0.00316 | [4]; compound concentration: 200uM -0.0581 | [5]; compound concentration: 50uM -0.218 | [5]; compound concentration: 200uM -0.211 | [6]; compound concentration: 0.78uM 0.0115 | [6]; compound concentration: 1.56uM 0.0325 | [6]; compound concentration: 3.13uM -0.14 | [6]; compound concentration: 6.25uM -0.00117 | [6]; compound concentration: 12.5uM -0.0872 | [6]; compound concentration: 25uM -0.173 | [6]; compound concentration: 50uM -0.131 | [6]; compound concentration: 100uM -0.081 | [6]; compound concentration: 200uM -0.216 | [7]; compound concentration: 0.78uM -0.105 | [7]; compound concentration: 1.56uM -0.0178 | [7]; compound concentration: 3.13uM -0.00588 | [7]; compound concentration: 6.25uM 0.0401 | [7]; compound concentration: 12.5uM -0.0591 | [7]; compound concentration: 25uM -0.121 | [7]; compound concentration: 50uM -0.26 | [7]; compound concentration: 100uM -0.182 | [7]; compound concentration: 200uM -0.339 | [8]; compound concentration: 0.78uM -0.0486 | [8]; compound concentration: 1.56uM -0.0156 | [8]; compound concentration: 3.13uM 0.00736 | [8]; compound concentration: 6.25uM 0.0504 | [8]; compound concentration: 12.5uM -0.0195 | [8]; compound concentration: 25uM -0.0989 | [8]; compound concentration: 50uM -0.0366 | [8]; compound concentration: 100uM -0.126 | [8]; compound concentration: 200uM -0.311 | [9]; compound concentration: 50uM -0.648 | [11]; compound concentration: 50uM -0.419 | [13]; compound concentration: 50uM -0.372 | [13]; compound concentration: 200uM -0.827 | [14]; compound concentration: 50uM -0.301 | [14]; compound concentration: 200uM -0.572 | [15]; compound concentration: 50uM -0.64 | [16]; compound concentration: 50uM -0.948 | [17]; compound concentration: 50uM -0.512 | [18]; compound concentration: 50uM -0.407 | [19]; compound concentration: 50uM -0.747 | [20]; compound concentration: 50uM -0.0897 | [20]; compound concentration: 200uM -0.299
